High-throughput results as filed in PubChem BioAssay.
LASV entry inh = Lassa virus entry inhibition; Lassa virus pseudotype entry inhibition, cell reporter; Potency, µM (series often up to 37.9 µM), for the others: top-dose activity change, negative = inhibition, actives largely listed as inhibitors; 300,000 compounds, 1.2% hits; AID 540256; calls by dose curve; tested in HEK293 cells; further: potency means the concentration at half of the fitted maximal effect; nearly all actives have a fitted effect of over 50% in size
MARV entry inh = blocks Marburg virus binding to or entry into cells; Potency, µM (series often up to 37.8 µM), for the others: top-dose activity change, negative = inhibition, hits mostly inhibitors; 300,000 compounds, 1.8% hits; Marburg virus pseudotyped entry inhibition, cell reporter; calls by dose curve; tested in HEK293 cells; further: potency means the concentration at half of the fitted maximal effect
VACV Venus inh = inhibitors of vaccinia virus (Venus reporter); AID 720580; Potency, µM (series often up to 36.5 µM), inactives show at the top dose activity change, negative = inhibition, hits mostly inhibitors; Vaccinia virus Venus reporter expression, fluorescence; 330,000 compounds, 0.46% hits; calls by dose curve; tested in A549 cells; further: potency means the concentration at half of the fitted maximal effect; nearly all actives have a fitted effect of over 30% in size
FMDV antiviral = antivirals against foot and mouth disease virus; AID 1159524; Potency, µM (titrated, usually from 57.9 µM), without a hit: at the top dose activity change, negative = inhibition, hits mostly inhibitors; 410,000 compounds, 1.2% hits; FMDV antiviral cell-based qHTS; calls by dose curve; tested in HEK293T cells; further: read-out not given here; potency means the concentration at half of the fitted maximal effect; nearly all actives have a fitted effect of over 45% in size
HCMV antiviral = human cytomegalovirus inhibition; 410,000 compounds, 4.5% hits; activity change, negative = inhibition, % at 57.5 µM; HFF cells, HCMV-luciferase reporter, 72 h; stronger effect = lower value; in the data active means activity change below about -60%; inconclusive means no clear call, values can overlap the other calls; inactive means above about -39%
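Two-dose cell screen: HFF monolayers treated with compounds and infected with luciferase-expressing HCMV at 1 PFU/cell, 72 h at 37C, then lysed for luciferase measurement.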
Vaccinia mCherry = vaccinia inhibition (mCherry reporter) | 310,000 compounds, 0.63% hits | AID 720579 | Vaccinia virus mCherry reporter infection, fluorescence | Potency, µM (top dose mostly 36.5 µM), for the others: at the top dose activity change, negative = inhibition, usual class: inhibitors; calls by dose curve; tested in A549 cells; further: potency means the concentration at half of the fitted maximal effect; nearly all actives have a fitted effect of over 35% in size
The depositor's hits bear a star; [ ] = dose if it differs, or a comment. Most compounds without a hit are left out; they make up all but 6.5% or so of the library. On the % scale 0 is the no-effect control and ±100 the full control effect.

COc1ccc(/C=C/C(=O)Nc2ccc3nc4n(c(=O)c3c2)CCCC4)cc1OC was read as FMDV antiviral -6.4% and HCMV antiviral -34.2.
Screening COc1ccc(CNc2nc(-c3ccc(OC)cc3)cc(C(F)(F)F)n2)cc1 returned LASV entry inh -4.3%[46.1 µM], MARV entry inh inconclusive, VACV Venus inh -15.4%, FMDV antiviral -19.9%, HCMV antiviral -17.8 and Vaccinia mCherry -5.7%.
Screening Cc1cccc(CCn2c(=O)c3ccccc3n(Cc3cccc(F)c3)c2=O)c1 returned LASV entry inh -13.0%[46.1 µM], MARV entry inh 0.6%[46.1 µM], VACV Venus inh -4.0%, FMDV antiviral -6.9%, HCMV antiviral 3.7 and Vaccinia mCherry -13.4%.
For Cc1ccc(-n2c(=O)c3cccnc3n2CC(=O)Nc2cccc(C)c2C)cc1 the results were LASV entry inh 7.4%[46.1 µM], VACV Venus inh -15.7%, FMDV antiviral -12.9%, HCMV antiviral -62.6* and Vaccinia mCherry -17.8%.
`CCCCOC(=O)Nc1ccc(N2CCOCC2)cc1` gave LASV entry inh 11.9%, MARV entry inh inconclusive, FMDV antiviral 55.7% and HCMV antiviral 52.4.
Screening Cc1cc(Nc2cccc(Cl)c2C)n2nc(Cc3ccccc3)nc2n1 returned LASV entry inh -19.0%[46.1 µM], MARV entry inh 1.2%[46.1 µM], VACV Venus inh -3.7%, FMDV antiviral inconclusive, HCMV antiviral -9.1 and Vaccinia mCherry -12.1%.
`Cc1ccccc1CN1C(=O)c2ccccc2Sc2ccc(C(=O)NC3CCCCC3)cc21` gave LASV entry inh 2.1%[46.1 µM], VACV Venus inh -10.1%, FMDV antiviral 5.1%, HCMV antiviral -12.5 and Vaccinia mCherry 3.4%.
COc1ccc(C(=O)CSc2nn3c(=O)c(C(C)(C)C)nnc3s2)cc1 was read as LASV entry inh -22.4%, MARV entry inh -8.2%, VACV Venus inh -3.0%, FMDV antiviral 14.1µM* and HCMV antiviral 44.0.
`Cc1cc(C)c(C#N)c(SCCN2CCCCC2)n1` gave LASV entry inh inconclusive, MARV entry inh inconclusive, VACV Venus inh 3.6%, FMDV antiviral -15.1%, HCMV antiviral -95.7* and Vaccinia mCherry inactive.
Screening CCN(CC)c1ccc(/C=N/Nc2nc3ccccc3[nH]2)cc1 returned LASV entry inh 8.2µM*, MARV entry inh 8.2µM* and FMDV antiviral -44.0%.
`COc1ccc(N/C=C/C(=O)c2cc(OC)c(OC)c(OC)c2)cc1` gave LASV entry inh -26.2%[46.1 µM], MARV entry inh inconclusive, VACV Venus inh inconclusive, FMDV antiviral 12.8%, HCMV antiviral -80.1* and Vaccinia mCherry inconclusive.
Screening CCCC(=O)N/C(N)=N/c1nc(C)c2cc(C)ccc2n1 returned LASV entry inh inconclusive, MARV entry inh -17.8%[46.1 µM], VACV Venus inh inconclusive, FMDV antiviral 15.0%, HCMV antiviral -2.2 and Vaccinia mCherry 2.24µM*.
Screening Cc1nnc2ccc(N3CCN(C(=O)c4ccccc4)CC3)nn12 returned MARV entry inh -0.5%, VACV Venus inh -1.4%, FMDV antiviral -16.7%, HCMV antiviral 7.8 and Vaccinia mCherry 8.0%.
Screening O=C(CCCN1C(=O)/C(=C/c2ccccc2)SC1=S)Nc1cccc(O)c1 returned VACV Venus inh inconclusive, FMDV antiviral 14.2%, HCMV antiviral -96.6* and Vaccinia mCherry inconclusive.
`Cc1cccc(N2CCN(Cc3nc(-c4cccc(Oc5ccccc5)c4)oc3C)CC2)n1` gave FMDV antiviral -20.6% and HCMV antiviral 11.8.
Screening CCNC(=O)C1(C)CCCN(Cc2ccc(-c3ccccn3)cc2)C1 (configuration not stated) returned VACV Venus inh -10.9%, FMDV antiviral -15.9%, HCMV antiviral -100.1* and Vaccinia mCherry 24.2%.
Screening CNC(=S)N(CCc1c(C)[nH]c2ccc(C)cc12)Cc1ccco1 returned LASV entry inh -32.5%, MARV entry inh -40.3%, VACV Venus inh -12.8%, FMDV antiviral -17.4%, HCMV antiviral 40.4 and Vaccinia mCherry inactive.
`Cc1cc(C)cc(C(=O)N(CCc2ccccc2)C2CC3CCC(C2)N3C)c1` (configuration not stated) gave LASV entry inh inconclusive, MARV entry inh 3.16µM*, VACV Venus inh inconclusive, FMDV antiviral -12.3%, HCMV antiviral -28.5 and Vaccinia mCherry -10.8%.
Screening COC1CC2C=C(C)C=CC=CC(=O)NC(c3ccccc3)CC=CCCC(O)CC(=O)C2=C1O (configuration not stated) returned VACV Venus inh 2.82µM*, FMDV antiviral 2.51µM*, HCMV antiviral -100.3* and Vaccinia mCherry 7.08µM*.
Screening CC1Cc2ccccc2N1S(=O)(=O)c1cccc(C(=O)NCc2ccco2)c1 (configuration not stated) returned LASV entry inh 10µM*, MARV entry inh inconclusive, VACV Venus inh -13.2%, FMDV antiviral 0.0%, HCMV antiviral inconclusive and Vaccinia mCherry -10.8%.
For COc1ccc(/C=N/N=C/c2ccc(OC)c(OC)c2)cc1OC the results were LASV entry inh -1.8%, MARV entry inh 4.6%, FMDV antiviral 9.8% and HCMV antiviral 16.5.
`O=C(Nc1ccccn1)c1ccc(S(=O)(=O)N2CCCC2)cc1` gave LASV entry inh inconclusive, MARV entry inh -0.2%[46.1 µM], VACV Venus inh -12.2%, FMDV antiviral 35.6%, HCMV antiviral 16.8 and Vaccinia mCherry -8.1%.
`COc1ccccc1NC(=O)c1ccc([N+](=O)[O-])o1` gave FMDV antiviral -25.6% and HCMV antiviral -62.7*.
Screening COc1cccc(C(=O)COc2cccc(NC(=O)c3cccc([N+](=O)[O-])c3)c2)c1 returned LASV entry inh inconclusive, MARV entry inh inconclusive, VACV Venus inh inconclusive, FMDV antiviral 28.2µM* and HCMV antiviral inconclusive.
Screening CC(=O)c1cccc(NC(=O)CCS(=O)(=O)c2ccc3c(c2)n(C)c(=O)c(=O)n3C)c1 returned LASV entry inh -2.8%[46.1 µM], MARV entry inh -4.1%[46.1 µM], VACV Venus inh -5.9%, FMDV antiviral -15.5%, HCMV antiviral 27.7 and Vaccinia mCherry 0.1%.
Screening CCOc1ccc(C(=O)Nc2ccc3nc(SCCOc4ccccc4)sc3c2)cc1 returned LASV entry inh -7.5%[46.1 µM], MARV entry inh 7.8%[46.1 µM], VACV Venus inh inconclusive, FMDV antiviral inconclusive, HCMV antiviral 6.2 and Vaccinia mCherry inconclusive.
For COc1ccc(C(C)=O)cc1CSc1nnc(Nc2ccccc2)s1 the results were LASV entry inh inconclusive, MARV entry inh 18.4µM*, VACV Venus inh inconclusive, FMDV antiviral inconclusive, HCMV antiviral -70.0* and Vaccinia mCherry -13.6%.
For COc1ccc(CCNC(=O)c2cc(-c3ccc(C)c(C)c3)nc3ccccc23)cc1OC the results were LASV entry inh inconclusive, VACV Venus inh -4.5%, FMDV antiviral 1.9%, HCMV antiviral 30.5 and Vaccinia mCherry -10.0%.
`O=C(N/N=C/c1sc2ccccc2c1O)c1cccc2ccccc12` gave LASV entry inh inconclusive, MARV entry inh 14.1µM*, VACV Venus inh inconclusive, FMDV antiviral 27.7%, HCMV antiviral -104.2* and Vaccinia mCherry inconclusive.
Screening COc1ccc(N(CN2C(=O)[C@@H]3[C@@H](C2=O)[C@H]2C=C[C@@H]3C2)C(=O)c2ccco2)cc1 returned MARV entry inh 4.8%.
